# TEAD-YAP inh: TEAD-YAP interaction inhibition. HEK-TIYL cells, TEAD-Gal4/YAP UAS-luciferase luminescence. inhibition, % at 9.12 µM. 640,000 tested, 1.4% active. AID 1259422; in the data active means inhibition above about 32%;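 further: 0% = median of test compound wells and 100% = reference inhibitor wells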
# FBW7 act: activators of human E3 ligase FBW7; AID 1259310; AlphaScreen FBW7–phospho-cyclin E peptide binding, activator screen; normalized activity (activation), % at 26.1 µM; 650,000 tested, 0.13% active; Q969H0; in the data active means normalized activity above about 1.9%;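 further: purified mutant Fbw7 with reduced substrate affinity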
# GPR151 ag: activators of human GPR151; PathHunter beta-arrestin GPR151 cells, luminescence; activation, % at 11.2 µM; Q8TDV0; 650,000 tested, 1% active; in the data active means activation above about 4.9%;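 further: 0% = median of compound wells and 100% = cells with positive control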
# MITF primary: human MITF inhibition, primary screen; O75030; AlphaScreen MITF homodimerization, bead proximity signal; inhibition, % at 2.6 µM; 650,000 tested, 0.91% active; AID 1259374; in the data active means inhibition above about 50%;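 further: 0% = vehicle wells with protein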
# Target sequence (O75030 whole entry, looked up): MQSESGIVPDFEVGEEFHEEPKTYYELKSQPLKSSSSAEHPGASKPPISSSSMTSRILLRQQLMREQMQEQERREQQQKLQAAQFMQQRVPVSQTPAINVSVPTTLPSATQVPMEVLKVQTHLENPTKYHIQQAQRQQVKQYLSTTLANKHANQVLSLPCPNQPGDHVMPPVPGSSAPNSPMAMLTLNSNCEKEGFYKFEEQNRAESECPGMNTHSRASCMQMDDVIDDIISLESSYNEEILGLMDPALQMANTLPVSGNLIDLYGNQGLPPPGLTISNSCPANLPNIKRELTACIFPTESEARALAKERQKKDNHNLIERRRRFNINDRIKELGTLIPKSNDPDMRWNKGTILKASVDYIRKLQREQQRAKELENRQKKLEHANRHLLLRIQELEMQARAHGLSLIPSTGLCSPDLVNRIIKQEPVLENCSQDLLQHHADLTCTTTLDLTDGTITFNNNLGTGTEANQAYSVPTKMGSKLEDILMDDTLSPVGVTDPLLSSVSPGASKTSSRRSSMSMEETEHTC
# GPR151 conf act: confirmation of human GPR151 activators | shares compounds with GPR151 ag | GPR151 PathHunter beta-arrestin cells, luminescence, 90 min; % of EA-reagent control over plate median | activation, % at 11.2 µM | 6,700 tested, under 10 active | AID 1508609;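 active means mean percent activation across replicates above the confirmation screen cutoff of 4.91%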
# GPR119 counter: counter-screen for GPR151 activators: effect on human GPR119; shares compounds with GPR151 ag; GPR119 PathHunter beta-arrestin cells, luminescence, 90 min; 0 = compound-well median, 100 = enzyme-acceptor control; activation, % at 11.2 µM; 6,700 tested, 0.3% active;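 active means mean percent activation in the counterscreen above 29.09%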;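 further: counterscreen on off-target GPR119 to flag nonselective hits from the GPR151 activator screen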
# * marks the source's active call; other numbers are inactive results; x = no result shown. Sampled rows, rich in hits. Any-hit rate of the full collection: about 3.5%.
SMILES,TEAD-YAP inh,FBW7 act,GPR151 ag,MITF primary,GPR151 conf act,GPR119 counter
O=C(NCc1cccs1)N1CCN(c2nc3ccccc3[nH]2)CC1,1,0,0,13,x,x
CCC(C)NC(=O)CN(c1cccc(C(F)(F)F)c1)S(C)(=O)=O (configuration not stated),3,0,0,-3,x,x
CCN(CC)CCn1c(N)c(C(=O)Nc2ccccc2C)sc1=S,2,0,6.0*,3,1,10
c1ccc(CN2CCC(N3CCN(C4CCCC4)CC3)CC2)cc1,11,0,5.1*,31,0,6
COc1cccc(/C=C/c2nc3ccccc3c(=O)n2-c2ccc(NC(C)=O)cc2)c1OC,3,0,5.6*,0,1,16
Cc1c(C#N)c2nc3c(c(-c4ccccc4)c2n1-c1ccccc1)CCCC3,6,0,6.1*,-1,0,-8
Cc1ccc(NC(=O)c2cnc(SCc3cccnc3)n(C)c2=O)cc1C,-29,0,10.0*,-7,-1,-18
CC(C)(C)c1csc(NC(=O)c2cc([N+](=O)[O-])ccc2Cl)n1,6,1,7.1*,15,-1,0
COC(=O)CSc1nnc(CNC(=O)c2cccc(C)c2)n1C,2,0,1,5,x,x
COc1ccccc1C(=O)Nc1nnc(S(=O)(=O)N2CCOCC2)s1,-7,0,7.9*,-2,1,4
COc1cccc(C(=O)N[C@H]2C[C@H]3C(=O)N[C@@H](CCCCN)C(=O)N3C2)c1,2,0,5.8*,11,0,11
CC(C)(Oc1ccc(Cl)cc1)C(=O)N1CCCC1,2,0,1,15,x,x
Fc1ccc(C2CC(c3ccc(Br)cc3)=NN2c2nc(-c3ccccc3)c3cc(Br)ccc3n2)cc1 (configuration not stated),5,0,5.8*,-2,0,2
COc1cc(CCN2C(=O)N[C@@H](c3cccc(C(F)(F)F)c3)C(C(C)=O)=C2C)cc(OC)c1OC,x,0,0,-27,x,x
CC(C)C(=O)Nc1ccc(NC(=O)c2ccccc2Cl)nc1,-39,0,6.9*,2,1,9
CCOC(=O)CN1CC23C=CC(O2)C(C(=O)Nc2ccccc2OC)C3C1=O (configuration not stated),-3,0,1,4,x,x
COc1ccc([N+](=O)[O-])cc1N=Cc1cccc([N+](=O)[O-])c1,-3,0,-1,4,x,x
COc1ccc(NC(=O)c2cnc(N3CCN(c4ccccn4)CC3)c3ccccc23)cc1Cl,19,0,-1,-3,x,x
CCOC(=O)C1CCN(C(=O)C(C)(C)Oc2ccc(Cl)cc2)CC1,-2,0,5.7*,-1,0,7
Cn1c(=O)c2c(SCC(=O)O)nc(-c3ccco3)nc2n(C)c1=O,-13,0,0,-14,x,x
CCOC(=O)c1cccc(NC(=O)COc2ccc(C(C)C)c(C)c2)c1,-11,1,5.0*,10,0,4
COc1cccc(C2Nc3ccccc3-c3nnc(SC)nc3O2)c1OCc1ccccc1 (configuration not stated),-6,0,0,-13,x,x
CCc1cccc(NC(=O)CN(C2=NC3CS(=O)(=O)CC3S2)c2cccc(C)c2)c1 (configuration not stated),7,-1,13*,0,1,-16
OCC1(Cc2ccccc2)CCN(Cc2cccc3c2OCO3)CC1,-4,0,5.0*,-3,0,-3
C/C(=N\Nc1ccc(C(F)(F)F)cn1)c1ccc(O)cc1,-1,0,0,-8,x,x
Cc1ccc2onc(CNC(=O)N3CCCC(C)C3)c2c1 (configuration not stated),-19,0,6.9*,-10,1,0
Cc1ccc2onc(CNC(=O)N3CCCC3)c2c1,-4,0,3,-2,x,x
CC1(C)Cc2cccc(OCC(=O)NC3=NCCS3)c2O1,-4,0,5.9*,-1,2,1
O=c1[nH]c(=S)[nH]c2scc(-c3cccs3)c12,3,0,3,-7,x,x

# Bioassay records (PubChem)
